Among the data in PubChem BioAssay AID1508600 (Functional Genomics Laboratory (NCATS/FGL), 2020) are z-score values, retold here.

About 3,700 (7%) of roughly 53,000 sequences were called active. Many of the other results were omitted from the sample, so actives are more common in it than they were. Unmarked numbers belong to inactive results.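 The calls were made as follows: active = gene knockdowns whose robust z-score for IL-1 alpha signal is at least 2 or at most -2, so actives lie on both sides; inactive = the rest.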

The assay in a line: Components of the Cytosolic LPS Sensing Pathway: Gene Identification via Genome-wide siRNA Screen.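 Also: robust z of the log signal after scaling to non-targeting control siRNA wells of the plate.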 To be noted: RAW264.7 macrophages, IL-1a HTRF, actives lie on both sides, screened at 100 nM (by protocol), cells primed 5 h with Pam3CSK4 first. In short, it runs like this:
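IL-1a HTRF of supernatants after 24 hour LipidA transfection of Pam3CSK4-primed (5 hours) RAW264.7 cells, 48h post-siRNA transfection (100 nM). Scores: percent of plate negative-control median, then log-based robust z-score.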
On to GGUCUUCAAGAACUGUAGCTT against Bcl11b, for which the z-score was 1.09.

On to GGGAAUCAACGCAAAGUUGTT against Pcdhga5, for which the z-score is -0.00294.

GGAUCUUCCAAGUUGUCUGTT against Srm: the z-score was 2.42 (active).

For the sequence GGCCCUCAAAAAUCACGAGTT against Ehd1, the z-score is 1.11.

Consider GCAUAUAAGAGAAGUGCCUTT against Parl, for which the z-score was 0.298.

Take GGAAAGAUUUCGAACAAUCTT against Rab1a: the z-score was 1.66.

On to CCCUAUGAGCAAAUCACAUTT against Ppp3cc, for which the z-score is -0.499.

For the sequence GGAGUCCGCUCAGAAUUUGTT against Lhpp, the z-score is -0.194.

Consider GGAGUGAUGUCCAUACUGGTT against Leap2, for which the z-score is -2.57 (active).

GGAGAGAACUGAUGAAUCCTT against Sdhaf2: the z-score was -0.26.

Turning to CGUGGGCCUAUGCUUGUCATT against Tsc1, the z-score is 0.32.

With GGCCACCAAGACCAAUGAUTT against Akap8, the z-score was 0.154.

On to CCCAAAGAAUUAUGAGUGUTT against Gpr149, for which the z-score is -0.678.

Regarding GCCGCAUCCACACAUCUCUTT against Daam2, the z-score was 0.465.

For the sequence UGCUCUUGGGUUCUUAAAUTT against Olfr1466, the z-score was -0.559.

Take GGAGCUAAGUGAUUUUAGATT against Mtf1: the z-score is 0.403.

As to CCGAGAUUGCCUGUUUGGUTT against Rnf144b, the z-score is 2.08 (active).

For the sequence GGAACAGGAGAAUGACAUCTT against D5Ertd579e, the z-score is -1.25.

For GCAGGCAUUCUGCUCUAUATT against Oxgr1, the z-score was 1.01.

GCCUGAAUUCCACUACUCGTT against Def8: the z-score is 0.551.

As for GGACAAGCUAAGCAUUGAGTT against Atp6ap1, the z-score is -1.45.

Take GGAAAAAGAGGCCAAAAAGTT against Arid4a: the z-score is -0.221.

Consider GGACUGCUUUUUUUACUCATT against Mta2, for which the z-score is -2.07 (active).

Regarding GCGAAUUGGAACAGCUGACTT against Sh3glb1, the z-score is -0.982.

GGACUGCCUUAAUUAAAGUTT against Coa6: the z-score was 1.7.

In the case of UCUAUCUCAUUACUAUUGUTT against Olfr190, the z-score is 0.649.

“GCUUCUUACAGUUUGCCCATT against Vmn1r65”: the z-score was -0.859.

For the sequence GCCUUACUGGGUUACUUGUTT against Cdkn2d, the z-score is 3.22 (active).

Regarding GGUUUACUGGCCAAGAUGGTT against 4930579K19Rik, the z-score is -0.327.

Regarding GGAGUAUAUCUCGUUUAUATT against Ube2e2, the z-score is -0.221.

For GCAAAACCAUUUCGAAACATT against Slc41a3, the z-score is 0.363.

As to GGGCUUACCGUAUAACUUUTT against Nptn, the z-score is 1.4.

For the sequence GAUAUGUGUACACUUCUGCTT against Vmn1r218, the z-score was -2.08 (active).

For GGCCUAGUUCCAGUUAUGCTT against Olfr1093, the z-score was -1.41.

For the sequence GGUUGGAGAUCUCAUCUAUTT against Exosc3, the z-score is 0.699.

In the case of GGAAGGAAAUGUGUGAAAUTT against 4930555G01Rik, the z-score was -0.194.

For the sequence GGACACUUACGUCAUCGAGTT against Rtca, the z-score is -0.814.

In the case of GGCAUCUCUGAGUUACAUUTT against Snu13, the z-score is 0.695.

For the sequence GGUCUUUUCUAUUAUGGGATT against Strc, the z-score is 1.22.

On to GGAUGAACCAAACCAAUAATT against Mgat4d, for which the z-score was 2.24 (active).

On to GGAAUAGUGGCUUCUUUUATT against Rsph3a, for which the z-score is -0.00182.

For GGCUCAGGCAUUGUAACCATT against Dnm3, the z-score was -0.177.

Take GGGCAGACCUAAUAGCUUATT against Cycs: the z-score was 0.707.

For the sequence GCCAAAGACUCUUAUAAGUTT against Bnc1, the z-score was -0.455.

As for CCUCAUUGUUUUAUACCCUTT against Olfr1140, the z-score is 0.309.

As for GGGUUUUUUCCAGUCAUCUTT against Nfx1, the z-score was -2.02 (active).

Turning to CCAAAGUUCCCUUAGCCAUTT against Cntrob, the z-score was 0.12.

Turning to GCUCUGAUGGUCUACUGCUTT against Rgs3, the z-score is -0.347.

For the sequence CCUUGCAUUACUUCUAAAUTT against Aff2, the z-score is 0.29.

For GGAACAGUAUAUAAGUUCATT against Hcfc2, the z-score is -0.593.

Consider GGAUUAUCAGAAGUGUGUCTT against Mrps35, for which the z-score was -0.117.

GGAUGUAUGAUGCAGUUAUTT against Olfr1211: the z-score was 1.89.

As for “GCUGCACAUUGUCCAUUAUTT against Car12”, the z-score is 2.3 (active).

GCUCCCAAGUUUACCCAGCTT against Mybphl: the z-score was 0.505.

As to GGUGUUAGCUUCUCAAAAUTT against Cltrn, the z-score was 0.497.

As to GCGAAGCGAAUCCUUUUUCTT against Fosl2, the z-score is 0.0982.

With CCCUACUGUAUUAGAAAACTT against Dnph1, the z-score was 2.1 (active).

In the case of GGACAUAGAGAACAUCAUCTT against Cabp7, the z-score was 4.02 (active).

On to UAUACCUUAGUGCUGAGGGTT against Olfr736, for which the z-score is -1.02.

In the case of GGCUAUCCAGAGAUACGUGTT against Snrnp25, the z-score is -0.571.

Turning to GGUAUCCCUAACUGGCAGUTT against Tro, the z-score was -0.849.

With GACCAGUGACAAGACCAUCTT against Unc45b, the z-score was 0.352.

As for GGAGAUAAUUGGUUUACAGTT against Vmn1r23, the z-score was -0.647.

Turning to GGAGCAUCCCGACUACAAGTT against Sox21, the z-score was 3.54 (active).

Turning to GGUGGUACUUACUCAAAAUTT against Fgg, the z-score is 1.05.

Take GGAAGACAUACUGUUGAAATT against Mettl23: the z-score is -0.147.

Take GCUUGCUUCGCCUACAUUGTT against Slc46a3: the z-score is -0.501.

With GCUCUUGAUGUUUAGAGUUTT against Usp17lf, the z-score is 0.345.

Consider GGCUUGUUUUGCCCAGAUGTT against Olfr398, for which the z-score was -2.94 (active).

Turning to GCUCAGAAGUCCAAGAUACTT against Casp12, the z-score was -1.86.

As to GGAAUACAAACUGCUGUACTT against Urgcp, the z-score was 0.138.

With CGGUAGCCAUAUUAAUAUCTT against Spink2, the z-score is 0.417.

Consider GGAUUUAUUUAUGUCUUCCTT against Slc17a1, for which the z-score is 0.0643.

On to GGAUGCAGAUGUACAACUCTT against Slc25a28, for which the z-score was 2.17 (active).

As for “GCAUGUUAAGCCUUGUAUATT against Tnpo1”, the z-score is -1.67.

On to GGACAAUGAUUUUCUGAUUTT against Sv2b, for which the z-score was 0.962.

On to GCCUGGAAUCUCUUCAUGUTT against Pde3a, for which the z-score was 0.679.

With GGAUUUAUCCUGGUGACUUTT against Cox20, the z-score was 2.49 (active).

Consider GGAAUGUCUAUCACAAUGGTT against Vmn1r230, for which the z-score is 1.78.

On to CCAACACUAUUACUGUAAATT against Arg2, for which the z-score was 0.159.

As for GCUUUGUUGGGAGUGAAAUTT against Olfr728, the z-score was -2.11 (active).

As to GGACAAGUAUGAAUGUCUATT against Ptk2b, the z-score is 1.25.

As to GGAAAGCACUUUUAUUCCUTT against Sgip1, the z-score is -0.901.

With GGCUUUAAUGCCUGUAUUATT against Ilvbl, the z-score is -0.185.

Consider GCAAUCGACCGCAUCCUAATT against Gm4827, for which the z-score is -1.32.

With GUUUUUCAUACAGUAGUAGTT against Vmn1r27, the z-score was 0.42.

Take GGAAACUUCUUCCCGGUUGTT against Gsdmc: the z-score was 1.16.

Consider CCAACACGUUGCACAGAGUTT against A830073O21Rik, for which the z-score is 0.611.

In the case of CGCGACAGAAUCAGUACAATT against Hnf4g, the z-score was 2.17 (active).

GCACUCAAAUGGUAGAUUCTT against Socs6: the z-score was -0.315.

Take GCGCACAAGCCUUACUAAATT against Zfp560: the z-score is 0.0854.

For the sequence GGAAAGAUUGUUUGAAGGCTT against Cask, the z-score is -0.252.

As for GGAGGUAGAAAUAAAUACUTT against Sva, the z-score was 2.01 (active).

Consider GGAUCUCAGAUUUACUGUCTT against Dedd2, for which the z-score is 0.484.

For the sequence CCUCGACUUUUAUUUGGAUTT against Smg6, the z-score was -0.0389.

GGUUCUAAAACUUAACAAGTT against Brf2: the z-score is 2.7 (active).

As for GGAAGAGCUGCUGAAUUCATT against Mthfd2, the z-score was 0.052.

With GGAUAACCCUCAGAAGUCCTT against Was, the z-score was 0.664.

In the case of GGUGUAUUGAGCUAAACAUTT against Rnft2, the z-score was -0.344.

On to GGGUGAAAAAGGAAUAAAGTT against Col7a1, for which the z-score is 0.344.

For the sequence GGUAACAAGAGGUCUAGCATT against P2ry1, the z-score was 3.66 (active).

In the case of GGUGUUACAGAUGUACCGATT against Nfkbid, the z-score was 0.0859.

Consider GCUAAACUCGCUCAAUCUGTT against Cd14, for which the z-score was 0.537.

Regarding GGUGUUUGAAGAGCUGACATT against Pde6b, the z-score is -1.85.

Turning to GCCAAAAAGUGUGUGUUGGTT against Olfr731, the z-score was 0.0799.

GGCGAUUAUGGAAAAAUGUTT against Osbpl11: the z-score is -0.431.

Regarding GGACAGAUGGAAUAGUGAATT against Klra10, the z-score was -0.657.

As for GCAAGGACCAAAUUACAUATT against Itgb3bp, the z-score was 2.45 (active).
